IL-1B inflam inh: qHTS for Inhibitors of Inflammasome Signaling: IL-1-beta AlphaLISA Primary Screen | THP-1 LPS/ATP IL-1B secretion, AlphaLISA, 16 h; active compounds read low | activity change, % at 57.5 µM | 360,000 tested, 4.7% active | AID 743279, 2014; in the data active = activity change below about -50%; inconclusive = mostly about -30% to -49%
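THP-1 cells pretreated 1 hr with compounds (up to 57.5 uM final), then stimulated with LPS (250 ng/mL final) plus ATP (1.25 mM final); secreted IL-1B measured by AlphaLISA after 16 hr, decreased signal indicating inhibition.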
Gal4-VP16 FLuc: VP16 counterscreen qHTS for inhibitors of ROR gamma transcriptional activity | Potency, µM (series often up to 53.6 µM), inactives show at the highest dose activity, negative = inhibition, actives largely listed as inhibitors | AID 2546, 2010 | Drosophila S2 Gal4-VP16 UAS-luciferase, luminescence, 20 h | 310,000 tested, 3.5% active;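 also: Gal4-VP16 expression switched on by copper sulfate through the metallothionein promoter; potency is read from the fitted curve at half-maximal effect; nearly all actives have a fitted effect of over 50% in size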
TDP1 cell CPT: qHTS for Inhibitors of human tyrosyl-DNA phosphodiesterase 1 (TDP1): qHTS in cells in presence of CPT. chicken DT40 Tdp1-/-;hTDP1 cells + 20 nM CPT, ATP luminescence, 48 h. Potency, µM (top dose mostly 46.2 µM), without a hit: at the top dose activity change, negative = growth inhibition, most hits filed as inhibitors. 420,000 tested, 12% active. AID 686979, 2013; also: potency is read from the fitted curve at half-maximal effect; nearly all actives have a fitted effect of over 55% in size
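Chicken DT40 Tdp1-/- cells complemented with human TDP1, 400 cells/well, exposed to compounds plus 20 nM camptothecin for at least 48 h at 37 C; viability read as ATP content by CellTiter-Glo luminescence.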
ELG1 repair inh: qHTS screen for small molecules that inhibit ELG1-dependent DNA repair in human embryonic kidney (HEK293T) cells expressing luciferase-tagged ELG1. Potency, µM (top dose mostly 46.1 µM), for the others: top-dose activity change, negative = inhibition, hits mostly inhibitors. AID 504467, 2011. HEK293T ELG1-luciferase reporter, luminescence, 16 h; DNA damage induced by 5-fluorouridine. 330,000 tested, 2.3% active; also: potency is read from the fitted curve at half-maximal effect; nearly all actives have a fitted effect of over 55% in size
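Step one: seed 2,000 cells per well. Step two: pin-transfer compound or DMSO alongside 5-fluorouridine. Step three: incubate 16 hr, 37 °C, 5% CO2. Step four: add ONE-Glo, wait 30 min, read luminescence.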
RORgamma inh: qHTS for inhibitors of ROR gamma transcriptional activity. Potency, µM (titrated, usually from 53.6 µM), for inactives: top-dose activity change, negative = inhibition, hits mostly inhibitors. Drosophila S2 Gal4-RORgamma UAS-luciferase reporter, 20 h. AID 2551, 2010. 310,000 tested, 5.4% active. Nuclear receptor ROR-gamma (Mus musculus), P51450; also: potency is read from the fitted curve at half-maximal effect; nearly all actives have a fitted effect of over 60% in size
Target sequence (P51450 whole entry, looked up, the tested form may be a part): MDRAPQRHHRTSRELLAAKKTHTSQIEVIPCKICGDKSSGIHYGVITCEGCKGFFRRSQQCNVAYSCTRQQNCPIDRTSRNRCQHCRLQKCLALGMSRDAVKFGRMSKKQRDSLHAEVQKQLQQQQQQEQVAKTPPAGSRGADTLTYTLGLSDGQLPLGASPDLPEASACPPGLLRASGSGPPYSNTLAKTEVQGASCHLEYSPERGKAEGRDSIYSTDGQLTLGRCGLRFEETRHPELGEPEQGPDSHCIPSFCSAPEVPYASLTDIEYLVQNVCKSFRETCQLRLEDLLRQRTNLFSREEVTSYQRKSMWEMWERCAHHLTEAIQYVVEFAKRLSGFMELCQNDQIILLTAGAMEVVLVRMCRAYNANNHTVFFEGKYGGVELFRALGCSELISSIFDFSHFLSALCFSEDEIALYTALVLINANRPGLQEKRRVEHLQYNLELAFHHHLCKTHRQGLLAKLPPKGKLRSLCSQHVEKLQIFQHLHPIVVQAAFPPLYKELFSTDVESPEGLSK
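Stable Schneider cell line, Gal4 DNA-binding domain fused to ROR gamma, UAS-luciferase. Cmpd 1 hr RT → CuSO4 700 uM final → 20 hr RT → luciferase reagent 10 min → luminescence.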
TDP1 cell noCPT: qHTS for Inhibitors of human tyrosyl-DNA phosphodiesterase 1 (TDP1): qHTS in cells in absence of CPT | DT40 Tdp1-/- hTDP1 cells, no CPT, ATP luminescence, 48 h | Potency, µM (top dose mostly 46.2 µM), for the others: at the top dose activity change, negative = growth inhibition, actives largely listed as inhibitors | 420,000 tested, 15% active | AID 686978, 2013; also: potency is read from the fitted curve at half-maximal effect; nearly all actives have a fitted effect of over 55% in size
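A cellular qHTS used chicken DT40 cells lacking endogenous Tdp1 but carrying stably transfected human TDP1. Compounds were applied without camptothecin, and cell growth kinetics were judged by ATP-dependent luminescence after ≥48 hr.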
Active calls of the source: *; i = inactive; ? = inconclusive; / = no result given; [ ] = dose if it differs, or a comment. Most compounds without a hit are left out; they make up all but 21% or so of the library. Unless noted, calls follow the shape of the dose curve; as a rule, active = well fitted curve in the direction sought with a large enough effect; inconclusive = small, poorly fitted or top-dose-only effect, or another doubt; inactive = no such curve, though single readings can be large; an effect the other way counts as inactive or inconclusive. % is scaled to controls: 0 for no effect and ±100 for the full control effect.

SMILES	IL-1B inflam inh	Gal4-VP16 FLuc	TDP1 cell CPT	ELG1 repair inh	RORgamma inh	TDP1 cell noCPT
COc1ccc(C(=O)N2CCC3(CCCN(Cc4ccc(C#N)cc4)C3)CC2)cc1	/	-8%	-26%	/	18%	18µM*
CC(C)c1ccc(NC(=O)c2cc(S(=O)(=O)N3CCCCC3)c[nH]2)cc1	0	2%	-1%	23%	-23%	-19%
CC(C)(C)[C@@H]1CCC(=O)N(CC[C@H](Sc2ccc(Br)cc2)c2ccccc2)CC1	0	/	18µM*	12%	/	11µM*
O=C(Nc1cccc(-c2cccc(F)c2)c1)C1CCN(Cc2ccco2)CC1	-18	?	?	-4%	-22%	?
CCOCCCNC(=O)C(c1ccc(C)cc1)N(Cc1cccs1)C(=O)c1ccc(NC(C)=O)cc1 (stereo unspecified)	/	/	21µM*	/	/	18µM*
C[C@H](C[C@H](N)C(=O)O)C(=O)O	/	-8%	1%	/	13%	-4%
CC(C)C(c1nnnn1Cc1ccccc1)N1CCN(Cc2ccc3c(c2)OCO3)CC1 (stereo unspecified)	?	-19%	?	?	-23%	?
O=C(CSc1nc2ncccc2o1)Nc1cccc(C(F)(F)F)c1	/	/	-22%	/	/	-20%
Cc1nc(N2CCOCC2)c2nc(-c3ccccc3)n(CCN(C)C)c2n1	/	-3%	/	/	13%	/
Cc1[nH]nc2c1C(c1cc(Br)cs1)C(C#N)=C(N)O2 (stereo unspecified)	-101*	7.1µM*	4.1µM*	?	0.71µM*	5.2µM*
Cc1nonc1NC(=O)CSc1nc(C23CC4CC(CC(C4)C2)C3)nc2ccccc12	-90*	0%	?	15%	7%	?
O=C1N(C2CCCC2)C[C@@H]2C[C@@H](c3cn[nH]c3-c3ccc(Cl)cc3)N3CCC[C@@]123	-64*	-9%	?	11%	21%	?
Cc1cccc(-c2cccc(NC(=O)C3CCCN(C(=O)c4ocnc4C)C3)c2)c1 (stereo unspecified)	0	1%	23µM*	0%	?	21µM*
Cc1cc(C(=O)NN=C(Cc2ccccc2)Cc2ccccc2)c(C)o1	-7	?	-21%	-1%	?	-28%
CCOC(=O)c1c(C)oc2ncnc(N3CCN(c4ccccc4)CC3)c12	/	/	8.2µM*	/	/	8.2µM*
COc1ccc(/C=C2/CCCC(C(=O)C(F)(F)F)=C2O)cc1OC	?	?	23µM*	0%	18µM*	18µM*
O=S(=O)(CCC(F)=C(F)F)c1nnnn1C1CCCCC1	/	7%	/	/	-25%	/
O=C(CN1CCN(c2ccccc2F)CC1)NC(=O)NC1CCCCC1	-1	/	?	-1%	/	?
CC(=O)c1ccccc1OC(=O)COc1ccc([N+](=O)[O-])cc1	-6	-4%	-2%	-2%	-6%	6%
NS(=O)(=O)c1ccc(CNC(=O)/C=C/c2cccc(Cl)c2)cc1	0	17%	2%	2%	0%	1%
CC(C)C(N)C(=O)O (stereo unspecified)	/	/	-1%	/	/	-5%
COc1ccc(OC(=O)CCc2c[nH]c3ccccc23)cc1	56	-3%	-15%	6%	12%	?
CCN(CC)CC(O)c1ccc2ccc3ccc(O)cc3c2c1 (stereo unspecified)	-61*	/	?	/	/	?
CCCOc1ccc(N/C=C/C(=O)c2cc(OC)c(OC)c(OC)c2)cc1	-8	-5%	?	?	17%	23µM*
COc1cccc2c1Oc1cc([N+](=O)[O-])cc(N(C)C(C)=O)c1C=C2	2	7%	?	?	-15%	21µM*
SMILES	IL-1B inflam inh	Gal4-VP16 FLuc	TDP1 cell CPT	ELG1 repair inh	RORgamma inh	TDP1 cell noCPT
CC(C)CC(=O)NC(=S)Nc1nc(-c2cccc3ccccc23)cs1	23	13µM*	-17%	-2%	3.2µM*	21µM*
O=C(CCS(=O)(=O)c1ccccc1)N(CCCN1CCOCC1)c1nc2c(F)cccc2s1	-107*	/	2.3µM*	?	/	2.9µM*
CCCCn1c(N)c(N(C)C(=O)c2ccc(OCC3CCCO3)cc2)c(=O)[nH]c1=O (stereo unspecified)	0	/	1%	10%	/	-4%
O=C(Nc1cccc(Cl)c1)NC1CC2CCC(C1)N2Cc1cccs1 (stereo unspecified)	-16	-4%	21µM*	3%	?	26µM*
Cc1ccc2oc(=O)n(CCNC(=O)Nc3ccc(C)c(F)c3)c2c1	/	/	?	/	/	23µM*
COc1cccc(C2C=C(c3cccs3)Nc3ncnn32)c1OC (stereo unspecified)	-5	?	?	8%	11µM*	-43%
COC(=O)c1ccc(-c2csc(NC(=O)c3c(C)noc3C)n2)cc1	48	/	16µM*	?	/	21µM*
COc1ccc(NC(=O)C2CCCN(c3ncnc4onc(-c5ccc(F)cc5)c34)C2)cc1 (stereo unspecified)	0	5%	?	-6%	-17%	?
CCC(Sc1nc(C)cc(=O)[nH]1)C(=O)Nc1sc2c(c1C#N)CCCC2 (stereo unspecified)	48	-6%	16µM*	-18%	13%	16µM*
Cc1ccc(NC(=O)c2ccc3c(O)c(S(=O)(=O)c4ccc(Cl)cc4)c(=O)[nH]c3c2)cc1	/	/	0%	/	/	0%
COc1ccccc1N1CCN(C(=O)c2ccc3[nH]c4c(c3c2)CCCC4)CC1	-76*	-27%	?	-17%	37%	?
CC(C)CN1CCC(CN2CCNC(=O)C2=O)CC1	8	/	8%	/	/	-7%
O=C(CC(=O)c1ccccc1O)c1ccc(F)cc1	37	?	10µM*	?	14µM*	12µM*
CN=c1scc(-c2cccs2)n1/N=C/c1ccc(O)c(O)c1O	-2	1.4µM*	12µM*	?	1.1µM*	5.8µM*
Cc1cccc(N(Cc2ccccc2)C(=O)c2ccc(F)c(S(=O)(=O)N3CCOCC3)c2)c1	-7	/	?	-16%	/	?
CCCOc1ccc(/C=C/C(=O)Nc2ccc([N+](=O)[O-])cc2)cc1	-87*	2%	18µM*	?	?	21µM*
COc1ccc2c(c1OC)C(=O)OC2Nc1ccccn1 (stereo unspecified)	12	4%	4%	15%	22%	-2%
